According to publication PMC7862700, “An all-to-all approach to the identification of sequence-specific readers for epigenetic DNA modifications on cytosine”:

Assays:
Experiment in all cases: DAPPL (digital affinity profiling via proximity ligation, sequencing); 10 mM Tris-HCl pH 7.5, 50 mM NaCl, 1 mM DTT, 4% glycerol, room temperature, 30 min; GST-TFs on glutathione beads, 16-mer random dsDNA library, 0.1% formaldehyde crosslink after washing; high values mean tight binding
FLI1 = molecular target: T1, FLI1 (Homo sapiens, UniProt Q01543 1-452); details: protein: recombinant; tags: N-terminal GST; dsDNA, one strand shown
T1 sequence: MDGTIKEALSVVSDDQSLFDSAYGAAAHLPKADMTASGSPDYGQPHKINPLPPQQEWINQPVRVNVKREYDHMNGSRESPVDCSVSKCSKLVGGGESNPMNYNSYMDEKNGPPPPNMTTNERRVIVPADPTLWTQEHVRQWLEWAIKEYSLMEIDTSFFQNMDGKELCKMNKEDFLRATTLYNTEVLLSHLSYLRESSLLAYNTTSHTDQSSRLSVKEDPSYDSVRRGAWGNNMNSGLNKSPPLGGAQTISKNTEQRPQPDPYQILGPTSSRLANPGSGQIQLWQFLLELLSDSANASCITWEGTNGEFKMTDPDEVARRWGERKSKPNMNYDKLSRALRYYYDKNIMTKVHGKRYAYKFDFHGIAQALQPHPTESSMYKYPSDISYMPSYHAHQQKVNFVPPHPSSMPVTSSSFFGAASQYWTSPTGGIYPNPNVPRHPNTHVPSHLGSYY
In short: (§1)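 Human transcription factors fused to GST were expressed in yeast, captured on glutathione beads, given DNA barcodes and pooled with a GST-only negative control. Pools were incubated with 200 nmole of a 16-mer random double-stranded DNA library in Tris/NaCl/DTT/glycerol buffer at room temperature for 30 min. They were then washed, crosslinked with 0.1% formaldehyde, proximity-ligated (BsaI/T4 ligase, 1 h, 37 °C), PCR-amplified and sequenced on an Illumina NextSeq500. Binding signal is each 6-mer's read frequency for a factor divided by its frequency for the GST control.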

ELK1 = molecular target: T2, ELK1 (Homo sapiens, UniProt P19419 1-428); details: protein: recombinant; tags: N-terminal GST; dsDNA, one strand shown
T2 sequence: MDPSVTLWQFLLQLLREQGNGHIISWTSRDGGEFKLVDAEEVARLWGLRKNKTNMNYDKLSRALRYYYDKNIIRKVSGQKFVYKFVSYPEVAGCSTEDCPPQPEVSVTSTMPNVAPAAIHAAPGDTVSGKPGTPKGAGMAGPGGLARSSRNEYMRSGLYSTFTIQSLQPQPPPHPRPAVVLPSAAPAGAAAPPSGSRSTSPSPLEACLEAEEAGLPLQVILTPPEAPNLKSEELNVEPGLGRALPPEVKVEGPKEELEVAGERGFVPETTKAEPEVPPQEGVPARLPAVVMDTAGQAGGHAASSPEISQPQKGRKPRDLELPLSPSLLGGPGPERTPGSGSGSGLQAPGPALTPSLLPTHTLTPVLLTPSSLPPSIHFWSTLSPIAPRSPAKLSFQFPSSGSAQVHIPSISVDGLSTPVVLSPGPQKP
In short: as §1

GABPA = molecular target: T3, GABPA (Homo sapiens, UniProt Q06546 1-454); details: protein: recombinant; tags: N-terminal GST; dsDNA, one strand shown
T3 sequence: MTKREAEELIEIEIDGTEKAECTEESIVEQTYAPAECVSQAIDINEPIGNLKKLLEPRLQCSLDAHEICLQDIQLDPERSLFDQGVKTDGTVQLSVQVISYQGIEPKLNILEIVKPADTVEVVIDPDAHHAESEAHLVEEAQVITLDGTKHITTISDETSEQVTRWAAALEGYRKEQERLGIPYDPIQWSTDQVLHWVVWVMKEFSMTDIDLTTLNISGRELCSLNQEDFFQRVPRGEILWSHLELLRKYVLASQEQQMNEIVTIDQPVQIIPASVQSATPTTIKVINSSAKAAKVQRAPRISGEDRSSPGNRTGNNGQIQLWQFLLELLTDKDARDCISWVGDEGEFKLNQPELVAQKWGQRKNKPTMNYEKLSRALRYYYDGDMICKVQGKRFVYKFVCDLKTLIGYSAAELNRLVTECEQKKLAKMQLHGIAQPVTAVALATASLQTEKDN
In short: as §1

ERG = molecular target: T4, ERG (Homo sapiens, UniProt P11308 1-479); details: protein: recombinant; tags: N-terminal GST; dsDNA, one strand shown
T4 sequence: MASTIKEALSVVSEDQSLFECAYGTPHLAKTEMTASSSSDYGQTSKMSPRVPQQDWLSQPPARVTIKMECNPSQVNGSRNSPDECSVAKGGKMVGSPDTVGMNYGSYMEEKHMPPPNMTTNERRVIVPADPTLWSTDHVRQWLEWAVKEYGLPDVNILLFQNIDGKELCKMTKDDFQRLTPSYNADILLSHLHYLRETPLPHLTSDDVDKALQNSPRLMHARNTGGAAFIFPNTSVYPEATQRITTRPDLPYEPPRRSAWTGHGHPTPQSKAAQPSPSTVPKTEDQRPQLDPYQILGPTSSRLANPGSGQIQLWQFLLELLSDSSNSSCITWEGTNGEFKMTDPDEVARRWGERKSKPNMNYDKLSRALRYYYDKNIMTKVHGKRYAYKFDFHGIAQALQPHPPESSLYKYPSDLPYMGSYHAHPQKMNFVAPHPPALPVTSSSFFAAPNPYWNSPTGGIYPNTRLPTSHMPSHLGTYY
In short: as §1

ELF1 = ELF1 (Homo sapiens, UniProt P32519 1-619); details: protein: recombinant; tags: N-terminal GST; dsDNA, one strand shown
In short: as §1

EHF = molecular target: T5, EHF (Homo sapiens, UniProt Q9NZC4 1-300); details: protein: recombinant; tags: N-terminal GST; dsDNA, one strand shown
T5 sequence: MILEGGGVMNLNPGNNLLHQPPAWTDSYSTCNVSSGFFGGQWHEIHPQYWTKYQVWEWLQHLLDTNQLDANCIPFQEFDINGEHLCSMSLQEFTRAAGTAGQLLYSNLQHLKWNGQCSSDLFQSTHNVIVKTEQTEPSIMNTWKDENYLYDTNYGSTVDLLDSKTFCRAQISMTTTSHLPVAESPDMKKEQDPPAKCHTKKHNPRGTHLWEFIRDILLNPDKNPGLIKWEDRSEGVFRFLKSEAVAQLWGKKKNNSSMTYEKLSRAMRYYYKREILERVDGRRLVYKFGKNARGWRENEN
In short: as §1

SPI1 = SPI1 (Homo sapiens, UniProt P17947 1-270); details: protein: recombinant; tags: N-terminal GST; dsDNA, one strand shown
In short: as §1

SPIB = SPIB (Homo sapiens, UniProt Q01892 1-262); details: protein: recombinant; tags: N-terminal GST; dsDNA, one strand shown
In short: as §1

ELK3 = molecular target: T6, ELK3 (Homo sapiens, UniProt P41970 1-407); details: protein: recombinant; tags: N-terminal GST; dsDNA, one strand shown
T6 sequence: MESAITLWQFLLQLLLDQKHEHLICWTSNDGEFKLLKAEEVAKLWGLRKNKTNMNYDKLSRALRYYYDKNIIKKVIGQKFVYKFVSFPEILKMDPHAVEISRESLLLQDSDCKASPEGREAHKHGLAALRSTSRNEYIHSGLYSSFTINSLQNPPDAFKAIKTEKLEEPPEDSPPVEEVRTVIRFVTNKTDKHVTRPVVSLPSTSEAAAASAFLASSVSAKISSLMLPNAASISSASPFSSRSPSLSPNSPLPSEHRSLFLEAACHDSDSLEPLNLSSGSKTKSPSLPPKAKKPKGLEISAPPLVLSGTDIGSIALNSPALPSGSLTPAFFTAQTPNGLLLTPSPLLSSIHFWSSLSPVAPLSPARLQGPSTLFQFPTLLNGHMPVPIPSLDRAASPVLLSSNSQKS
In short: as §1

FEV = molecular target: T7, FEV (Homo sapiens, UniProt Q99581 1-238); details: protein: recombinant; tags: N-terminal GST; dsDNA, one strand shown
T7 sequence: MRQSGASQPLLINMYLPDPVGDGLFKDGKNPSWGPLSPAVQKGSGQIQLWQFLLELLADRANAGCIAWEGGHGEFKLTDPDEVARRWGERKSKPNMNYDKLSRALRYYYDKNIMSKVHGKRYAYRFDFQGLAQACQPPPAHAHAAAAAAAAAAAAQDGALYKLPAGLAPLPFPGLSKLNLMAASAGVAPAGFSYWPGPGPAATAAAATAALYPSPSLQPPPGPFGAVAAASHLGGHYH
In short: as §1

ETV5 = ETV5 (Homo sapiens, UniProt P41161 1-510); details: protein: recombinant; tags: N-terminal GST; dsDNA, one strand shown
In short: as §1

HSF1 = HSF1 (Homo sapiens, UniProt Q00613 1-529); details: protein: recombinant; tags: N-terminal GST; chain copies: 3; dsDNA, one strand shown
In short: as §1

SPIC = molecular target: T8, SPIC (Homo sapiens, UniProt Q8N5J4 1-248); details: protein: recombinant; tags: N-terminal GST; dsDNA, one strand shown
T8 sequence: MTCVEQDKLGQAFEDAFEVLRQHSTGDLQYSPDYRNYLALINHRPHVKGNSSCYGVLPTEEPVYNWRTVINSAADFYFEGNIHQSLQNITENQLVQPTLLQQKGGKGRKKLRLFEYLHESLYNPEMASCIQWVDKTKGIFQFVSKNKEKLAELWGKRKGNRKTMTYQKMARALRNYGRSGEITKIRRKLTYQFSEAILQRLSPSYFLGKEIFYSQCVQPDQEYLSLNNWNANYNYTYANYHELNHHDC
In short: as §1

ELF4 = ELF4 (Homo sapiens, UniProt Q99607 1-663); details: protein: recombinant; tags: N-terminal GST; dsDNA, one strand shown
In short: as §1

ELK4 = molecular target: T9, ELK4 (Homo sapiens, UniProt P28324-2 1-405); details: protein: recombinant; tags: N-terminal GST; dsDNA, one strand shown
T9 sequence: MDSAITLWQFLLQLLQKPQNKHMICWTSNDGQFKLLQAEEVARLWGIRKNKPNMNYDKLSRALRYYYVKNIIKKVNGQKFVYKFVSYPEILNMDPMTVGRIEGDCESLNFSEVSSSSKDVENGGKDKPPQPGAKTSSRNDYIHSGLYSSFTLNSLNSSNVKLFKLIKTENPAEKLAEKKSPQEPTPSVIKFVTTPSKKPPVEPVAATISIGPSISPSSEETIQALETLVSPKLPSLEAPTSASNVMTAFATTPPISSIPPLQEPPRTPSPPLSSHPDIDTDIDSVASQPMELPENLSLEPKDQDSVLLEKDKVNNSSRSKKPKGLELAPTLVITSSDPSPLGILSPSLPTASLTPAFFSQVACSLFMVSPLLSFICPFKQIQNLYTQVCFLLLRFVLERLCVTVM
In short: as §1

ETV2 = molecular target: T10, ETV2 (Homo sapiens, UniProt O00321 1-342); details: protein: recombinant; tags: N-terminal GST; dsDNA, one strand shown
T10 sequence: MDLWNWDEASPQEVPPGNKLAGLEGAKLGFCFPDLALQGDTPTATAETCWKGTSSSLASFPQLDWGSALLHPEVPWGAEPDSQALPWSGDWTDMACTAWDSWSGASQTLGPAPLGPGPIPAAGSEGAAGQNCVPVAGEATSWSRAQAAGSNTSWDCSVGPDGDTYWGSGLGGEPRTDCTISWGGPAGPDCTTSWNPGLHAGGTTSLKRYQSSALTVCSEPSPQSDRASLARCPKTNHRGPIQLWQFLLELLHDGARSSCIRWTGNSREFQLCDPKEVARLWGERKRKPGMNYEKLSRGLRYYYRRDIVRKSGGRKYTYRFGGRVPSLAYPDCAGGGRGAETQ
In short: as §1

ELF3 = molecular target: T11, ELF3 (Homo sapiens, UniProt P78545 1-371); details: protein: recombinant; tags: N-terminal GST; dsDNA, one strand shown
T11 sequence: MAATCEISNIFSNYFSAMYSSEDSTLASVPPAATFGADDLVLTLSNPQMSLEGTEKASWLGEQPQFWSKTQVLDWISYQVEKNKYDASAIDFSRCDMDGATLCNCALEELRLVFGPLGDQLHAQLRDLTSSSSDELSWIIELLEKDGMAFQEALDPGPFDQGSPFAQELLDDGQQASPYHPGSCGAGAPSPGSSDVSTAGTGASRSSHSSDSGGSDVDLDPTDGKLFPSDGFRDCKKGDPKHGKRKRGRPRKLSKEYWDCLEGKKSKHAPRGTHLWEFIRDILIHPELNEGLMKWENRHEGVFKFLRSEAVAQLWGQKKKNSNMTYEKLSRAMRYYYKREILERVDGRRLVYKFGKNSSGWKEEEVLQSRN
In short: as §1

CRX = CRX (Homo sapiens, UniProt O43186 1-299); details: protein: recombinant; tags: N-terminal GST; dsDNA, one strand shown
In short: as §1

ETV1 = ETV1 (Homo sapiens, UniProt P50549 1-477); details: protein: recombinant; tags: N-terminal GST; dsDNA, one strand shown
In short: as §1

Chain of SPIB (Q01892 whole entry): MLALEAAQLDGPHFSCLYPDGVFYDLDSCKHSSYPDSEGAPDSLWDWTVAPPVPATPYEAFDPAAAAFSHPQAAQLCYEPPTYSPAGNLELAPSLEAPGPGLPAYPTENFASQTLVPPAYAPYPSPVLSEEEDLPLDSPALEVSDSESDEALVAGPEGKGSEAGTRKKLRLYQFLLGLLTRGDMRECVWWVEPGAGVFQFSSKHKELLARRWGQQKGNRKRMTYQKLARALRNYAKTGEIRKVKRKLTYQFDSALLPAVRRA
Chain of ETV1 (P50549 whole entry): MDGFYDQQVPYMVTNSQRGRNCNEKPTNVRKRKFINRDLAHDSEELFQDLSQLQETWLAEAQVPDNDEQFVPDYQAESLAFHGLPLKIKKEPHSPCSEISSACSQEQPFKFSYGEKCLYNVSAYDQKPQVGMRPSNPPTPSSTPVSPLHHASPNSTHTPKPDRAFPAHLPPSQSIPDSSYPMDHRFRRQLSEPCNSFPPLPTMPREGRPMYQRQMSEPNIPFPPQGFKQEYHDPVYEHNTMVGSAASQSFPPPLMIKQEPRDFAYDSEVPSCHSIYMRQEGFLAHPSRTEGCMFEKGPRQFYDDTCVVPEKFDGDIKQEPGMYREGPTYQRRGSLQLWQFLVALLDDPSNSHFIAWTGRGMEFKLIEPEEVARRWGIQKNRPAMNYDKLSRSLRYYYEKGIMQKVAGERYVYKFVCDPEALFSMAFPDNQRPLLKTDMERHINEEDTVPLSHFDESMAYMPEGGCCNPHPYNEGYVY
Chain of ELF4 (Q99607 whole entry): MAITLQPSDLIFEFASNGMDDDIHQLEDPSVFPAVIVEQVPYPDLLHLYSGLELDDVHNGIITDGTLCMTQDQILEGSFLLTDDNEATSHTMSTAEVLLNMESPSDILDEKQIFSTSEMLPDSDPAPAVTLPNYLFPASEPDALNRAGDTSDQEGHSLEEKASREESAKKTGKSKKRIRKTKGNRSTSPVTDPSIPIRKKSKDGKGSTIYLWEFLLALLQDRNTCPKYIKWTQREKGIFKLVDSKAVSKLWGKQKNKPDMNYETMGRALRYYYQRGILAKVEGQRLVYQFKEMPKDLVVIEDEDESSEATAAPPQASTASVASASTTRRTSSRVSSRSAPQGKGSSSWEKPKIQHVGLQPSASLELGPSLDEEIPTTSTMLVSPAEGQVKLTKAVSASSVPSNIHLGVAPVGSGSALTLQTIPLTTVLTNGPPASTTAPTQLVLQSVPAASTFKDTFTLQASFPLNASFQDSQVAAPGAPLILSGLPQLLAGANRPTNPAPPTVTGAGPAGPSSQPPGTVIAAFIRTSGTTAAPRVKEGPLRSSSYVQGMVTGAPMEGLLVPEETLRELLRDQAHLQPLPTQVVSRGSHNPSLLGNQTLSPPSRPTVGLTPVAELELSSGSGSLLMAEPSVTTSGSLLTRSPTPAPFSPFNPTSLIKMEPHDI
Chain of CRX (O43186 whole entry): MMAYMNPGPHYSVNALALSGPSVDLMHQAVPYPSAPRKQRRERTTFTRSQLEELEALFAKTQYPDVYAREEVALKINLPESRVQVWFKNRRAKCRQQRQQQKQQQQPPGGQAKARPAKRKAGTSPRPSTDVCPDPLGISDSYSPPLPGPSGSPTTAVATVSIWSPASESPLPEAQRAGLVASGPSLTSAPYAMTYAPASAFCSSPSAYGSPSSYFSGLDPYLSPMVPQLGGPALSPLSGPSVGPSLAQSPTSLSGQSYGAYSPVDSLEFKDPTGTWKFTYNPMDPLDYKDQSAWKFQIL
Chain of ELF1 (P32519 whole entry): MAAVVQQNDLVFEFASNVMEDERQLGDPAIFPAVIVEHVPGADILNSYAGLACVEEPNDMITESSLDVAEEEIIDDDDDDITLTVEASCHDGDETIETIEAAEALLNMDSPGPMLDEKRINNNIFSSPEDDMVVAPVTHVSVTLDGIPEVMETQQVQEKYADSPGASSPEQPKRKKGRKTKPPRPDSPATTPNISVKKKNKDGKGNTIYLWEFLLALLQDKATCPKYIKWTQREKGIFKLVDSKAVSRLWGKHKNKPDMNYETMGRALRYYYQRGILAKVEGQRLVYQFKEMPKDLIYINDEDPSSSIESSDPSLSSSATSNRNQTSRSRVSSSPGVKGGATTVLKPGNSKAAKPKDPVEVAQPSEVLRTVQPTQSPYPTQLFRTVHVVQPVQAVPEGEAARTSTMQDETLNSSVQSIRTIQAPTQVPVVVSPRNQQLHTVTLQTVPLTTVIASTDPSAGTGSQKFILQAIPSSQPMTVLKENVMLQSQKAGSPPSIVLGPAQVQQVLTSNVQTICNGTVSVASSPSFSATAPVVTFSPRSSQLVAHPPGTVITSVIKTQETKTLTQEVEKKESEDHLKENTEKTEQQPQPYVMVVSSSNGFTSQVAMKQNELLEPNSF
Chain of ETV5 (P41161 whole entry): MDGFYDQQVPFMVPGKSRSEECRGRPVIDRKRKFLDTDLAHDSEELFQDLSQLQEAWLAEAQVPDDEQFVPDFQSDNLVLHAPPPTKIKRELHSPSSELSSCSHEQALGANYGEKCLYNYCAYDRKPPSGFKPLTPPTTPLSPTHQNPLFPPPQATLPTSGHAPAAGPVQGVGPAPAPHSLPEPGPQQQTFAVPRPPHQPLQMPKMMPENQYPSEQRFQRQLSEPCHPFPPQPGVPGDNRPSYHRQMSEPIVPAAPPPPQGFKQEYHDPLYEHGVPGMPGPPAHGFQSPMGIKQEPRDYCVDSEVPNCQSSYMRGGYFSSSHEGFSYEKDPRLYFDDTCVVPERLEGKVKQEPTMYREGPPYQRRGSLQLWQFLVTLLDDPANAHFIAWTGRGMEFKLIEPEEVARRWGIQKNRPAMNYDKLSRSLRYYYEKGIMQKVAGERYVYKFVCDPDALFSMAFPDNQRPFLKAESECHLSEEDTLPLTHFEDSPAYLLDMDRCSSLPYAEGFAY
Chain of HSF1 (Q00613 whole entry): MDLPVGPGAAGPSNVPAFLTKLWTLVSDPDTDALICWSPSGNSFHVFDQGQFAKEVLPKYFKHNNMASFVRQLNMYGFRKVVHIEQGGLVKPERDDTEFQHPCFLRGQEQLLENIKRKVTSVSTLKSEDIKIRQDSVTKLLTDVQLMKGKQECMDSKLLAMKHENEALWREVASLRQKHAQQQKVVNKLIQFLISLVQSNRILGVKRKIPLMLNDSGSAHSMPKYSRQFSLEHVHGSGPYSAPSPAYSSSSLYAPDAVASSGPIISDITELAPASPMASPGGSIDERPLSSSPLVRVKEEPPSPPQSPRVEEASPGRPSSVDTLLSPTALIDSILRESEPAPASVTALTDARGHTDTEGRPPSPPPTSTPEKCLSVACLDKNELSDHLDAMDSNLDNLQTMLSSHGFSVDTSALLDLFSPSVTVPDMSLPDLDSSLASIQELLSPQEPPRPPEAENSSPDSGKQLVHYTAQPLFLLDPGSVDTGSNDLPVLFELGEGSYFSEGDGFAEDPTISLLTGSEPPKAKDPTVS

CATTTA
binding signal (FLI1): 1.28 fold enrichment (6-mer frequency, TF over GST control)
binding signal (ELK1): 1.23 fold enrichment (6-mer frequency, TF over GST control)
binding signal (GABPA): 1.31 fold enrichment (6-mer frequency, TF over GST control)
binding signal (ERG): 1.25 fold enrichment (6-mer frequency, TF over GST control)
binding signal (ELF1): 1.27 fold enrichment (6-mer frequency, TF over GST control)
binding signal (EHF): 1.32 fold enrichment (6-mer frequency, TF over GST control)
binding signal (SPI1): 1.26 fold enrichment (6-mer frequency, TF over GST control)
binding signal (SPIB): 1.18 fold enrichment (6-mer frequency, TF over GST control)
binding signal (ELK3): 1.23 fold enrichment (6-mer frequency, TF over GST control)
binding signal (FEV): 1.23 fold enrichment (6-mer frequency, TF over GST control)
binding signal (ETV5): 1.22 fold enrichment (6-mer frequency, TF over GST control)
binding signal (HSF1): 1.13 fold enrichment (6-mer frequency, TF over GST control)
binding signal (SPIC): 1.17 fold enrichment (6-mer frequency, TF over GST control)
binding signal (ELF4): 1.14 fold enrichment (6-mer frequency, TF over GST control)
binding signal (ELK4): 1.17 fold enrichment (6-mer frequency, TF over GST control)
binding signal (ETV2): 1.34 fold enrichment (6-mer frequency, TF over GST control)
binding signal (ELF3): 1.2 fold enrichment (6-mer frequency, TF over GST control)
binding signal (CRX): 1.36 fold enrichment (6-mer frequency, TF over GST control)
binding signal (ETV1): 1.22 fold enrichment (6-mer frequency, TF over GST control)
